Source: PubChem BioAssay (EPA / NIEHS)
Results filed as inconclusive are left out. The source made the active and inactive calls. Rule for the calls, unless noted: active = hit-call score of the fitted dose curve at least 0.9, where 1 is the maximum; inactive = score below 0.9.

Legend:
[1] = target: Glucocorticoid receptor (Homo sapiens) (UniProt P04150); test: ATG_GR_TRANS: Attagene TRANS-FACTORIAL HepG2 Assay for human Glucocorticoid Receptor (GR) (AID 2282978; active = hit-call score of the fitted dose curve at least 0.9, where 1 is the maximum;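 note: activators score as hits since higher reporter transcript over DMSO is fitted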); settings: HepG2 Attagene TRANS GR reporter, mRNA transcription
Outline: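 Transiently transfected HepG2 cells express chimeric NR-GAL4 proteins acting on GAL4-UAS reporter units. Compounds are applied for 24 h. mRNA induction over DMSO is measured by capillary electrophoresis.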

[2] = target: Hepatocyte nuclear factor 4-alpha (Homo sapiens) (UniProt P41235); test: ATG_HNF4a_TRANS: Attagene TRANS-FACTORIAL HepG2 Assay for human Hepatocyte Nuclear Factor 4 alpha (HNF4a) (AID 2282982; active = hit-call score of the fitted dose curve at least 0.9, where 1 is the maximum); settings: HepG2 HNF4a transactivation reporter, mRNA readout
Outline: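 Cells used were human HepG2, transiently carrying GAL4-UAS reporter units read out against exogenous NR-GAL4 chimeras. Reporter transcript levels after 24 h dosing were quantified by fluorescent RT-PCR and capillary electrophoresis.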

[3] = ATG_M_32_TRANS: Attagene TRANS-FACTORIAL HepG2 Assay for M32 Transcription Factor (Internal Marker) (AID 2282984; active = hit-call score of the fitted dose curve at least 0.9, where 1 is the maximum;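 note: transcript level of a background control reporter unit measured by RT-PCR and capillary electrophoresis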); settings: HepG2 Attagene TRANS M32 internal marker reporter
Outline: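 Human hepatoma HepG2, transient MRTU transfection, 24 h treatment. RNA → RT-PCR → fluorescent primer extension → HpaI digest (2 h, 37 C) → CE. Positive-direction fit vs DMSO.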

[4] = target: Nuclear receptor subfamily 4 group A member 2 (Homo sapiens) (UniProt P43354); test: ATG_NURR1_TRANS: Attagene TRANS-FACTORIAL HepG2 Assay for human Nuclear Receptor Related Protein 1 (NURR1) (AID 2282985; active = hit-call score of the fitted dose curve at least 0.9, where 1 is the maximum); settings: HepG2 Attagene TRANS reporter, mRNA readout
Outline: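 After 24 h chemical dosing, total RNA from transiently transfected HepG2 cells was reverse-transcribed and reporter cDNA PCR-amplified, FAM-labelled and analysed by capillary electrophoresis. Activity fitted in positive direction, DMSO as negative control.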

[5] = target: Transcriptional activator Myb (Homo sapiens) (UniProt P10242); test: ATG_Myb_CIS: Attagene CIS-FACTORIAL HepG2 Assay for human Myeloblastosis (Myb) Proto-Oncogene Transcription Factor (AID 2282986); settings: HepG2 Attagene CIS-FACTORIAL Myb reporter transcription; actives raise or lower the signal
Outline: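 Using HepG2 liver cells bearing transiently transfected cis-promoter reporter constructs, the assay measures induction or loss of reporter mRNA after 24 hours of dosing. Detection used fluorescently labeled RT-PCR products separated by capillary electrophoresis.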

[6] = target: Nuclear respiratory factor 1 (Homo sapiens) (UniProt Q16656); test: ATG_NRF1_CIS: Attagene CIS-FACTORIAL HepG2 Assay for human Nuclear Respiratory Factor 1 (NRF1) Orphan Gene (AID 2282987); settings: HepG2 NRF1 cis-element reporter, Attagene multiplex; actives raise or lower the signal
Outline: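 Reporter mRNA induction or loss in HepG2 cells after 24 h dosing; cis-regulated reporter constructs report endogenous transcription-factor activity. Quantified by RT-PCR/capillary electrophoresis fluorescence, DMSO-referenced.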

[7] = ATG_NFI_CIS: Attagene CIS-FACTORIAL HepG2 Assay for human Nuclear Factor I (NFI) (AID 2282989); settings: HepG2 cis-regulatory reporter, NFI response element transcription; actives raise or lower the signal
Outline: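 Reporter transcripts were measured by RT-PCR with fluorescent primer extension and capillary electrophoresis 24 h post-treatment. HepG2 cells carried transiently transfected cis-regulated reporter constructs reporting endogenous factor activity; gain or loss fitted against DMSO baseline.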

[8] = target: Myc proto-oncogene protein (Homo sapiens) (UniProt P01106); test: ATG_Myc_CIS: Attagene CIS-FACTORIAL HepG2 Assay for human Myelocytomatosis (Myc) Proto-Oncogene Transcription Factor (AID 2282990); settings: HepG2, Attagene cis-reporter transcription factor activity; actives raise or lower the signal
Outline: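 DMSO-normalised, bidirectionally fitted reporter mRNA signal. HepG2 cells transfected with cis reporter constructs, treated 24 h; transcripts detected by RT-PCR, 6-FAM primer extension and CE.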

[9] = ATG_NF_kB_CIS: Attagene CIS-FACTORIAL HepG2 Assay for human Nuclear Factor Kappa B (NF-kB) (AID 2282991); settings: HepG2 Attagene cis-factorial NF-kB reporter mRNA; actives raise or lower the signal
Outline: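 DMSO served as negative control and baseline for bidirectional curve fitting. Transiently transfected HepG2 cells were dosed for 24 h, then reporter transcripts were measured by RT-PCR with capillary electrophoresis detection.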

[10] = ATG_NRF2_ARE_CIS: Attagene CIS-FACTORIAL HepG2 Assay for human Nuclear Factor Erythroid 2 Related Factor 2 (NFR2) response to Antioxidant Response Elements (ARE) (AID 2282992); settings: HepG2 Attagene ARE/NRF2 reporter, transcription factor activity; actives raise or lower the signal;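 for AC50: reporter mRNA level measured by RT-PCR and capillary electrophoresis fluorescence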
Outline: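 Cis-factorial assay: transfected HepG2 reporter library, 24 h dosing, mRNA readout via RT-PCR/CE; DMSO-referenced bidirectional analysis.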

[11] = ATG_Oct_MLP_CIS: Attagene CIS-FACTORIAL HepG2 Assay for human Octamer-Binding Transcription Factor (Oct) (AID 2282993); settings: HepG2 Attagene cis-factorial Oct reporter, mRNA; actives raise or lower the signal
Outline: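 Readout is reporter transcript level from RT-PCR with fluorescent primer extension and capillary electrophoresis, fitted in both directions against DMSO. Transfected HepG2 reporter units report endogenous factor activity after 24 h dosing.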

[12] = target: Cellular tumor antigen p53 (Homo sapiens) (UniProt P04637); test: ATG_p53_CIS: Attagene CIS-FACTORIAL HepG2 Assay for human p53 Transcription Factor (AID 2282994); settings: HepG2 p53 cis-element reporter, Attagene mRNA; actives raise or lower the signal
Outline: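 Using HepG2 hepatoma cells carrying cis-acting multiplexed reporters, mRNA induction is detected after a 24 h exposure. Gain- and loss-of-signal responses are fitted relative to DMSO-treated cells.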

[13] = target: Oxysterols receptor LXR-beta (Homo sapiens) (UniProt P55055); test: ATG_LXRb_TRANS: Attagene TRANS-FACTORIAL HepG2 Assay for human Liver X Receptor beta (LXRb) (AID 2282981; active = hit-call score of the fitted dose curve at least 0.9, where 1 is the maximum); settings: HepG2 Attagene TRANS GAL4-LXRb reporter, mRNA
Outline: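 In this TRANS format, exogenous chimeric NR-Gal4 protein activity, not endogenous factors, drives reporter expression in transfected human HepG2 cells. Exposure lasted 24 h; reporter mRNA was read by fluorescent capillary electrophoresis.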

[14] = ATG_M_06_TRANS: Attagene TRANS-FACTORIAL HepG2 Assay for M06 Transcription Factor (Internal Marker) (AID 2282983; active = hit-call score of the fitted dose curve at least 0.9, where 1 is the maximum); settings: HepG2 Attagene TRANS M06 internal marker reporter
Outline: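 Measured by capillary electrophoresis of fluorescently labelled RT-PCR products, this endpoint reflects reporter mRNA in HepG2 cells harbouring exogenous NR-GAL4 reporter constructs after 24 h exposure, with DMSO as baseline.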

Measured: AC50

Chain of Hepatocyte nuclear factor 4-alpha (Homo sapiens) (P41235 whole entry, looked up, the tested form may be a part): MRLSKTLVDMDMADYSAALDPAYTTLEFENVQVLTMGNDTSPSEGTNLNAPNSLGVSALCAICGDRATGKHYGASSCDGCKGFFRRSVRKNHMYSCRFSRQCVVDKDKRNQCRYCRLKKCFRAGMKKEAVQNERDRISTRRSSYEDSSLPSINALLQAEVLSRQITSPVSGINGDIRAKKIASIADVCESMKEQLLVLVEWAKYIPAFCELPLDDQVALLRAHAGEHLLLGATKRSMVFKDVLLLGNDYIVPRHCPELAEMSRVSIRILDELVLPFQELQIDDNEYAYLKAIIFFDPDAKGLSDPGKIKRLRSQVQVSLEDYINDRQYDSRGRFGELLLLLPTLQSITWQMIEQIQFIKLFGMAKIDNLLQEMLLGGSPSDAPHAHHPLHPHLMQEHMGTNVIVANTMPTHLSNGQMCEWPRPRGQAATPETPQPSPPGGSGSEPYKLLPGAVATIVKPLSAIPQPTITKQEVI
Chain of Glucocorticoid receptor (Homo sapiens) (P04150 whole entry, looked up, the tested form may be a part): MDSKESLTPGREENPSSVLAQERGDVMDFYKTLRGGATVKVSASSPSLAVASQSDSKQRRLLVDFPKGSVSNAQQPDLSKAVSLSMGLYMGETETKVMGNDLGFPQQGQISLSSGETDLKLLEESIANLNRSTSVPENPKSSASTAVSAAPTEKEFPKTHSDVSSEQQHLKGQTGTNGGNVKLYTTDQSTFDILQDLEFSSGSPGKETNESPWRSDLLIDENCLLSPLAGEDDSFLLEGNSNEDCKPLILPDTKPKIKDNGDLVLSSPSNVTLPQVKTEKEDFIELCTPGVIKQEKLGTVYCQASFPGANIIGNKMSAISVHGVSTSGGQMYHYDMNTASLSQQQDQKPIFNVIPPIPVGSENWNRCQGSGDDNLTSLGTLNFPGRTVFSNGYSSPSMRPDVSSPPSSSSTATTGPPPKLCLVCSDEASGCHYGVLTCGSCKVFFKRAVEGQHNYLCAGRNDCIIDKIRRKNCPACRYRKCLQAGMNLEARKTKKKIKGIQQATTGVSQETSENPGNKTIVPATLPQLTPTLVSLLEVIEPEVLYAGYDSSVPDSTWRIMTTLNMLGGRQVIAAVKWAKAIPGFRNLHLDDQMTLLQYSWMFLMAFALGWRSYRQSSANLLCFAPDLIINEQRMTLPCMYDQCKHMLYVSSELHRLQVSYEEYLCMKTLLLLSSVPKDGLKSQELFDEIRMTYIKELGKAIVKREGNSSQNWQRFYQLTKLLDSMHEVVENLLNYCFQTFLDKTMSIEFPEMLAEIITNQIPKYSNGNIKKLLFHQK
Chain of Cellular tumor antigen p53 (Homo sapiens) (P04637 whole entry, looked up): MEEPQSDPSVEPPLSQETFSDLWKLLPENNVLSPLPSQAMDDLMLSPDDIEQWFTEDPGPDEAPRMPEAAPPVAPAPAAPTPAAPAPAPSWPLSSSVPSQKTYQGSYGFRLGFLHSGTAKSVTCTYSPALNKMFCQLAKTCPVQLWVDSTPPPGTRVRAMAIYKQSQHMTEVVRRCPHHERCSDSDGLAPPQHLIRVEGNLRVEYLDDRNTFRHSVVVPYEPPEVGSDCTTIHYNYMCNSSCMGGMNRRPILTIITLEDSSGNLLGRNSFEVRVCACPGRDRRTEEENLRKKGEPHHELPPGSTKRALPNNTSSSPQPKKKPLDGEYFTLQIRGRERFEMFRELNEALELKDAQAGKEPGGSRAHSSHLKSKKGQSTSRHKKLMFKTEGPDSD
Chain of Nuclear receptor subfamily 4 group A member 2 (Homo sapiens) (P43354 whole entry, looked up): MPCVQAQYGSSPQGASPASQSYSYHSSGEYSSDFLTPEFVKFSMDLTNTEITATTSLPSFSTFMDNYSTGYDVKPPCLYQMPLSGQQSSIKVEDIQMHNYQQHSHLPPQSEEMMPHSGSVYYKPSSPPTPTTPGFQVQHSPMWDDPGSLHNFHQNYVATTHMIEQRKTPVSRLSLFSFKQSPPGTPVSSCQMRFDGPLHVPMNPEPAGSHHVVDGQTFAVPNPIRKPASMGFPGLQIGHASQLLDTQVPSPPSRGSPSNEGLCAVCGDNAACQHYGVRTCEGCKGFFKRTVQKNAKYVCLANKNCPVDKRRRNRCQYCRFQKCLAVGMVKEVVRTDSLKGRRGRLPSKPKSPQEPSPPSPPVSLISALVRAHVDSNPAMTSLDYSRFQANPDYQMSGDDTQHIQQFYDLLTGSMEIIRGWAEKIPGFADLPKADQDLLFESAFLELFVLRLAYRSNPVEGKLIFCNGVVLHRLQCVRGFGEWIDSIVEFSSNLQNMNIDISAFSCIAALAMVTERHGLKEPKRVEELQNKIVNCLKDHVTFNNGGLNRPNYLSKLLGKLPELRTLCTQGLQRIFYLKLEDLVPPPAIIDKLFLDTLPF
Chain of Myc proto-oncogene protein (Homo sapiens) (P01106 whole entry, looked up): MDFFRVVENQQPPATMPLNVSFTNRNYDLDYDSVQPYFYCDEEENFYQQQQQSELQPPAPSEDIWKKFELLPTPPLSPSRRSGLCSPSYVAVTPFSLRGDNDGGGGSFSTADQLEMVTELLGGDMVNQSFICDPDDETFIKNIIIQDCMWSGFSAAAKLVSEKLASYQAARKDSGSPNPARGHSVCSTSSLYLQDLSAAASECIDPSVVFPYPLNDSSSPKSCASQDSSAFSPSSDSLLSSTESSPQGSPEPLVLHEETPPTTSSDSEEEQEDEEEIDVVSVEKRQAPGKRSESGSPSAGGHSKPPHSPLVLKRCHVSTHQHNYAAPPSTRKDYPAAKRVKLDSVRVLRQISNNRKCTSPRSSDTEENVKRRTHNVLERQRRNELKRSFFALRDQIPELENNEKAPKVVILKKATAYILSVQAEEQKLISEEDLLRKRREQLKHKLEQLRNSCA
Chain of Nuclear respiratory factor 1 (Homo sapiens) (Q16656 whole entry, looked up): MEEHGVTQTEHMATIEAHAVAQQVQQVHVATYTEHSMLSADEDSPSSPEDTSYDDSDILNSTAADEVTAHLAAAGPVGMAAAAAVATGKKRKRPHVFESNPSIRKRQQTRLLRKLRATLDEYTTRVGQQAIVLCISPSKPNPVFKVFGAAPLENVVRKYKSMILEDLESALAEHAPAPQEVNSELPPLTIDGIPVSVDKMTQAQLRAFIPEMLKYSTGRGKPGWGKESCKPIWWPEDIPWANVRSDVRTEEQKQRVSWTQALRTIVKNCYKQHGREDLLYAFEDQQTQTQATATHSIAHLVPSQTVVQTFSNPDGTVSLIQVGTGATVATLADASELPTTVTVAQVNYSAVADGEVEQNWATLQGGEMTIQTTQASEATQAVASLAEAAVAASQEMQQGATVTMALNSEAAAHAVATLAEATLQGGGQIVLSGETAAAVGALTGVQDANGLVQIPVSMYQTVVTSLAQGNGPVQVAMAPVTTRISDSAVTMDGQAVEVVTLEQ
Chain of Transcriptional activator Myb (Homo sapiens) (P10242 whole entry, looked up): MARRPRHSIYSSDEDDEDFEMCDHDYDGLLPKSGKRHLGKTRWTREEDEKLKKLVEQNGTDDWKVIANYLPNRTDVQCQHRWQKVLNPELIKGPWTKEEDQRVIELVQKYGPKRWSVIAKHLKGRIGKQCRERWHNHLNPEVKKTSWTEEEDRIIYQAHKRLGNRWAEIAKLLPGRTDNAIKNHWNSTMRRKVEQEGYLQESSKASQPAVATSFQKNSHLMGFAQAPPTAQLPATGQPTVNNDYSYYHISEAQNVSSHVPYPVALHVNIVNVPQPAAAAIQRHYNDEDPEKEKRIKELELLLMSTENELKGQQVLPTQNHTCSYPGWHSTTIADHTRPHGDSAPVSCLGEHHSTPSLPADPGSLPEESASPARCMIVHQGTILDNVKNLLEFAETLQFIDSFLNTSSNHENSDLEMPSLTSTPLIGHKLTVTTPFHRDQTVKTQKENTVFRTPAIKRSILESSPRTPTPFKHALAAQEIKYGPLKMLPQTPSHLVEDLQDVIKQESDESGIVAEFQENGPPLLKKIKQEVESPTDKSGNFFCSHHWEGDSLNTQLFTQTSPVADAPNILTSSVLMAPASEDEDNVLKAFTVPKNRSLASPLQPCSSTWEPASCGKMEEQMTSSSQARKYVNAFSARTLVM
Chain of Oxysterols receptor LXR-beta (Homo sapiens) (P55055 whole entry, looked up, the tested form may be a part): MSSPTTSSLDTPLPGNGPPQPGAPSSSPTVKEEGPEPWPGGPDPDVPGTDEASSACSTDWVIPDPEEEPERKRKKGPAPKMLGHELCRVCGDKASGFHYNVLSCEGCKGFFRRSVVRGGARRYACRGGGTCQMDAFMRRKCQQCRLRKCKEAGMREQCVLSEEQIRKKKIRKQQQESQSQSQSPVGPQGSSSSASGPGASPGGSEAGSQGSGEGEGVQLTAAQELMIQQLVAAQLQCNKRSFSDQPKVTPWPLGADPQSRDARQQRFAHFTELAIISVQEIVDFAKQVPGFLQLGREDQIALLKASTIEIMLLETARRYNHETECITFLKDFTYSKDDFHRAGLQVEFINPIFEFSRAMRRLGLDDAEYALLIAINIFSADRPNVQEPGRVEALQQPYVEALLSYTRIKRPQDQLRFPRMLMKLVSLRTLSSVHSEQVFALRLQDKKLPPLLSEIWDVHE

Cc1c(C2(c3cc(Br)c(O)c(Br)c3C)OS(=O)(=O)c3ccccc32)cc(Br)c(O)c1Br
active: [10] 52.5 µM
not listed: [13] | [14]
inactive: all other assays above

C[C@H]1O[C@@H](O[C@H]2[C@@H](O)C[C@H](O[C@H]3[C@@H](O)C[C@H](O[C@H]4CC[C@@]5(C)[C@H](CC[C@@H]6[C@@H]5C[C@@H](O)[C@]5(C)[C@@H](C7=CC(=O)OC7)CC[C@]65O)C4)O[C@@H]3C)O[C@@H]2C)C[C@H](O)[C@@H]1O
inactive: [1] | [2] | [3] | [4] | [8]
active: [5] 0.428 µM | [6] 0.00312 µM | [7] 0.0705 µM | [9] 0.348 µM | [10] 0.613 µM | [11] 0.133 µM

C=Cc1ccc(C)cc1
not listed: [2] | [4] | [6] | [11] | [14]
inactive: all other assays above

N#Cc1ccc(CC(=O)c2cccc(C(F)(F)F)c2)cc1
active: [4] 100 µM | [6] 100 µM | [7] 188 µM | [8] 158 µM | [10] 13.5 µM
not listed: [13]
inactive: all other assays above

COCCc1ccc(OCC(O)CNC(C)C)cc1 (centres undefined)
not listed: [2] | [4] | [8] | [13] | [14]
inactive: all other assays above

CN1C(=O)c2ccccc2C1=O
not listed: [3] | [6] | [13]
inactive: all other assays above

CCC(=O)O[C@@H]1C[C@H]2CC[C@]1(C)C2(C)C
not listed: [2] | [4] | [8] | [14]
inactive: all other assays above

CS(C)=O
not listed: [3] | [4] | [13] | [14]
inactive: all other assays above

CCCC(=O)OC(C)(C)Cc1ccccc1
active: [10] 145 µM
not listed: [5] | [6] | [13] | [14]
inactive: all other assays above

Nc1ccn([C@H]2CS[C@@H](CO)O2)c(=O)n1
not listed: [3] | [4] | [5] | [13]
inactive: all other assays above

CCc1ncc(C)[nH]1
not listed: [2] | [3] | [4] | [9] | [13]
inactive: all other assays above
